A short description of test [1]: growth inhibition of DIPG glioma cells, dose response, cell-based, SU-DIPG-XVII, MIPE5.0, CellTiter-Glo, qHTS (AID 1347060; cut-off not given, nearly all actives have AC50 up to about 26 µM;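 as to AC50: cells exposed to compound for 48 hours before viability readout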). The following applies: SU-DIPG-XVII viability, CellTiter-Glo ATP luminescence. A general note: Cellular ATP, detected with luciferase, serves as a proxy for viable cell number.
The nature of test [2]: growth inhibition of DIPG glioma cells, dose response, cell-based, SU-DIPG-XIII, MIPE4.0, CellTiter-Glo, qHTS (AID 1347061; cut-off not given, nearly all actives have AC50 up to about 37 µM;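 also: cells exposed to compound for 48 hours before readout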). Conditions: SU-DIPG-XIII viability, CellTiter-Glo ATP luminescence.
Test [3] can be described thus: growth inhibition of DIPG glioma cells, dose response, cell-based, JHH-DIPG-1, MIPE4.0, CellTiter-Glo, qHTS (AID 1347062; cut-off not given, nearly all actives have AC50 up to about 27 µM;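 as to AC50: cells exposed to compound for two days before readout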). Conditions: JHH-DIPG-1 viability, CellTiter-Glo ATP luminescence.
Test [4] is described as follows: growth inhibition of DIPG glioma cells, dose response, cell-based, SU-DIPG-IV, MIPE4.0, CellTiter-Glo, qHTS (AID 1347063; cut-off not given, nearly all actives have AC50 up to about 30 µM;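 also: compound exposure lasted 48 hours before the viability readout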). The following applies: SU-DIPG-IV viability, CellTiter-Glo ATP luminescence.
The nature of test [5]: growth inhibition of DIPG glioma cells, dose response, cell-based, SU-DIPG-XIII, MIPE5.0, CellTiter-Glo, qHTS (AID 1347064; cut-off not given, nearly all actives have AC50 up to about 23 µM;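 as to AC50: cells exposed to compound for 48 hours before the viability read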). The following applies: SU-DIPG-XIII viability, CellTiter-Glo ATP luminescence.
Test [6] in a line: viability loss in pontine glioma line – cell-based, SU-DIPG-XXV, MIPE5.0, CellTiter-Glo, qHTS, dose response (AID 1347065; cut-off not given, nearly all actives have AC50 up to about 26 µM;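 also: cells exposed to compound for 48 hours before ATP readout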). The following applies: CellTiter-Glo ATP luminescence.
Test [7] can be described thus: SU-DIPG-VI glioma cell viability, MIPE4.0 library, CellTiter-Glo luminescence, qHTS (AID 1347066; cut-off not given, nearly all actives have AC50 up to about 30 µM;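 also: cells exposed to compound for 48 hours before readout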). The following applies: CellTiter-Glo ATP luminescence.
Test [8] is described as follows: JHH-DIPG-1 glioma cell viability, MIPE5.0 library, CellTiter-Glo luminescence, qHTS (AID 1347067; cut-off not given, nearly all actives have AC50 up to about 26 µM;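 also: cells exposed to compound for 48 hours before readout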). Conditions: JHH-DIPG-1 glioma viability, CellTiter-Glo ATP luminescence.
The nature of test [9]: SU-DIPG-XXV glioma cell viability, MIPE5.0 library, qHTS (AID 1347068; cut-off not given, nearly all actives have IC50 up to about 30 µM;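 as to IC50: cells exposed to compound for 48 hours before viability readout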). Background: Quantitative high-throughput screening tests each substance at several concentrations.
Test [10] can be described thus: sensitizers of A549 cells to miR-34 induction, primary screen, imaging, A549 dox-inducible miR-34, nuclei and caspase counts (AID 1347080;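 active = compounds whose cell count with miR-34 switched on is under 0.7 times the count with it off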). Conditions: A549 miR-34 inducible, Hoechst nuclei count, 48 h.
Test [11] can be described thus: modifiers of HSF1 nuclear foci, imaging, Selleck Cancer Library (AID 1347162; in the data active = plate-normalised HSF1 focus index below about 0.46). The following applies: human cells, at 10 µM; SSMD: measured here: HSF1 foci SSMD mean; cell count: measured here: cell number; plate-normalised HSF1 focus index: stronger effect = lower value.
The nature of test [12]: survival rescue of mitochondrial mutant cells in low glucose, primary screen, MELAS cybrids, Rieske KO mouse fibroblasts, CellTiter-Glo (AID 1508586;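 active = mean z-score across replicates of 1.96 or higher in either the MELAS or the Rieske mutant cell line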;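 also: z relative to plate mean and SD of compound and empty wells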).
The nature of test [13]: ovarian cancer cell viability with rucaparib, profiling panel, oncology-focused library, rucaparib conditional (AID 1508598). The following applies: patient-derived ovarian cancer cells, CellTiter-Glo viability, 144 h, stronger effect = lower value.

Results filed as inconclusive are left out. Active and inactive are the calls of the source.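 The calls were made as follows, unless noted: active = normalized viability below 100% at a tested concentration; inactive = the rest.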

By AC50 is commonly meant the midpoint of the concentration-response curve, whichever way the signal moves. In general, IC50 refers to the concentration that inhibits the measured activity by half. Usually viability stands for a read-out of living cells in per cent, often relative to untreated cells.

Take `COc1cc2nc(-c3ccc(N4CCN(C)CC4)cc3)nc(NCCN3CCOCC3)c2cc1OC`: the AC50 in [1] is 14800 nM (active); in test [2], 332 nM (active); in [3], 332 nM (active); in [4] it was 132 nM (active); in test [5], 9340 nM (active); in [6], 8330 nM (active). Also, the figures for the concentration at half-maximal activity (AC50) in test [7] and in [8] were 118 nM (active) and 16600 nM (active), respectively. For the same compound, in test [9], the call was inactive.
In the case of `Nc1nc(-c2nn(Cc3ccccc3F)c3ncccc23)nc(N)c1N1CCOCC1`, the outcome in test [1], in [2], in test [3], in test [4], in test [5] and in [6] was inactive. Also, the compound was called inactive in test [7], in test [8] and in [9].
`Nc1cc(C(F)(F)F)c(-c2cc(N3CCOCC3)nc(N3CCOCC3)n2)cn1`: the AC50 in [1] was 2950 nM (active); in test [2], 6620 nM (active); in test [3], 2090 nM (active); in test [4] it was 332 nM (active); in test [5], 2950 nM (active); in [6], 934 nM (active). Also, the AC50 in test [7] and in test [8] was 1480 nM (active) throughout. For the same compound, the IC50 in test [9] is 3720 nM (active). For the same compound, the fold change is 0.829 (inactive) in test [10] (stronger effect = lower value, cell number ratio, induced over uninduced) and 1.1 in test [10] (measured here: relative caspase fold change +Dox/-Dox). In addition, the cell count was 1500 in test [10] (measured here: total cells with miR-34 induction, stronger effect = lower value); 1810 in [10] (measured here: total cells without miR-34 induction); 7440 in [11]. In addition, the SSMD in test [11] is -2.85. The plate-normalised HSF1 focus index in test [11] is 0.897 (inactive). Also, the z-score is 2.94 (active) in [12] (MELAS cybrid survival, CellTiter-Glo 48 h, stronger effect = higher value) and -2.21 in test [12] (Rieske KO mouse fibroblast survival, CellTiter-Glo 72 h). Besides, the viability in test [13] (at 0.000305 µM, OCI-C5x cells, with rucaparib 10 µM, 100% = cells with rucaparib alone) was 103% (inactive); in [13] (at 0.000305 µM, OCI-C5x cells, without rucaparib) it was 125% (inactive); in test [13] (at 0.000305 µM, OCI-P5x cells, with rucaparib 20 µM, 100% = cells with rucaparib alone) it was 104% (inactive); in test [13] (at 0.000305 µM, OCI-P5x cells, without rucaparib), 106% (inactive); in [13] (at 0.00122 µM, OCI-C5x cells, with rucaparib 10 µM, 100% = cells with rucaparib alone), 103% (inactive); in test [13] (at 0.00122 µM, OCI-C5x cells, without rucaparib) it was 120% (inactive). Further, the viability is 98.2% (active) in test [13] (at 0.00122 µM, OCI-P5x cells, with rucaparib 20 µM, 100% = cells with rucaparib alone); 114% (inactive) in test [13] (at 0.00122 µM, OCI-P5x cells, without rucaparib); 112% (inactive) in test [13] (at 0.00488 µM, OCI-C5x cells, with rucaparib 10 µM, 100% = cells with rucaparib alone); 141% (inactive) in test [13] (at 0.00488 µM, OCI-C5x cells, without rucaparib); 103% (inactive) in test [13] (at 0.00488 µM, OCI-P5x cells, with rucaparib 20 µM, 100% = cells with rucaparib alone); 107% (inactive) in test [13] (at 0.00488 µM, OCI-P5x cells, without rucaparib). In addition, the viability in [13] (at 0.0195 µM, OCI-C5x cells, with rucaparib 10 µM, 100% = cells with rucaparib alone) is 104% (inactive); in test [13] (at 0.0195 µM, OCI-C5x cells, without rucaparib), 117% (inactive); in test [13] (at 0.0195 µM, OCI-P5x cells, with rucaparib 20 µM, 100% = cells with rucaparib alone) it was 100% (inactive); in test [13] (at 0.0195 µM, OCI-P5x cells, without rucaparib) it was 110% (inactive); in test [13] (at 0.0781 µM, OCI-C5x cells, with rucaparib 10 µM, 100% = cells with rucaparib alone), 120% (inactive); in test [13] (at 0.0781 µM, OCI-C5x cells, without rucaparib), 121% (inactive). Besides, the viability in [13] (at 0.0781 µM, OCI-P5x cells, with rucaparib 20 µM, 100% = cells with rucaparib alone) is 104% (inactive); in test [13] (at 0.0781 µM, OCI-P5x cells, without rucaparib) it was 102% (inactive); in test [13] (at 0.313 µM, OCI-C5x cells, with rucaparib 10 µM, 100% = cells with rucaparib alone) it was 93.6% (active); in test [13] (at 0.313 µM, OCI-C5x cells, without rucaparib) it was 124% (inactive); in [13] (at 0.313 µM, OCI-P5x cells, with rucaparib 20 µM, 100% = cells with rucaparib alone) it was 87.5% (active); in test [13] (at 0.313 µM, OCI-P5x cells, without rucaparib) it was 92.9% (active). Further, the viability was 71.8% (active) in test [13] (at 1.25 µM, OCI-C5x cells, with rucaparib 10 µM, 100% = cells with rucaparib alone); 80.8% (active) in [13] (at 1.25 µM, OCI-C5x cells, without rucaparib); 69.7% (active) in test [13] (at 1.25 µM, OCI-P5x cells, with rucaparib 20 µM, 100% = cells with rucaparib alone); 51.3% (active) in [13] (at 1.25 µM, OCI-P5x cells, without rucaparib); 31.4% (active) in test [13] (at 5 µM, OCI-C5x cells, with rucaparib 10 µM, 100% = cells with rucaparib alone); 25.1% (active) in [13] (at 5 µM, OCI-C5x cells, without rucaparib). Besides, the viability was 26.6% (active) in [13] (at 5 µM, OCI-P5x cells, with rucaparib 20 µM, 100% = cells with rucaparib alone) and 12.2% (active) in test [13] (at 5 µM, OCI-P5x cells, without rucaparib).

These data come from PubChem BioAssay.
